Screens from PubChem.
USP28 block: human USP28 deubiquitinase inhibition; purified USP28, Ub-rhodamine cleavage fluorescence, 30 min; actives 3% (n = 47,000); AID 1645857; inhibition, % at 25 µM; Q96RU2
OTUD3 inh: inhibitors of human OTUD3 deubiquitinase; AID 1645858; purified OTUD3, Ub-rhodamine fluorescence, 2 h; inhibition, % at 25 µM; actives 0.7% (n = 47,000)
Target sequence (Q5T2D3 whole entry, looked up): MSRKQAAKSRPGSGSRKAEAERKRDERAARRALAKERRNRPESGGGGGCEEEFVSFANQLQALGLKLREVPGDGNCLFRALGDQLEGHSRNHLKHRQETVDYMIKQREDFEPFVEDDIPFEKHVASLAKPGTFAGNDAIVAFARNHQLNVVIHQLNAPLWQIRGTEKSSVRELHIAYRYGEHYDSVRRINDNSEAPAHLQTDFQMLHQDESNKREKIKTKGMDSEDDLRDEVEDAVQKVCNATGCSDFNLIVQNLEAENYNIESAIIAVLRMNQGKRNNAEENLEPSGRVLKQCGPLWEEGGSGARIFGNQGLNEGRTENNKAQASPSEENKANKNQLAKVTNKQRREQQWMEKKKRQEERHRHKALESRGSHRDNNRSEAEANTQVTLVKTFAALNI
USP17 inh: human USP17-like deubiquitinase inhibition; A8MUK1; purified USP17, Ub-rhodamine cleavage fluorescence, 3 h; inhibition, % at 50 µM; actives 6.5% (n = 47,000); AID 1645855
USP30 inh: human USP30 deubiquitinase inhibition; actives 5.3% (n = 47,000); Q70CQ3; AID 1645860; purified USP30, Ub-rhodamine cleavage fluorescence; inhibition, % at 25 µM
Numbers without * were called inactive; nt = not tested or not shown. A selection: hits, their analogues and other compounds. The true share with any hit is near 11%. Cut-off read from the data, not from the text of the source: active = inhibition above about 30%; inactive = the rest.

SMILES	USP28 block	OTUD3 inh	USP17 inh	USP30 inh
CN(C(=O)/C=C/c1ccccc1)c1nnc(C23CC4CC(CC(C4)C2)C3)s1	-8	-4	0	-9
COC(=O)C12Oc3cc4c(c(O)c3C(O)=C1C(=O)CCC2O)C1C=CC2(C4)C(=O)c3cc(C)cc(O)c3C(O)=C2C1=O (centres undefined)	30	18	48*	-63
Cc1cccc(Nc2ccc(C3CN(Cc4cccc5ncccc45)CCO3)nc2)n1 (centres undefined)	18	-5	-3	-14
O=C1NCCCn2cc(S(=O)(=O)N3CCN(c4ccccc4)CC3)cc21	-8	-12	-50	-126
O=C(NCc1cccc(Cl)c1)c1cnn(-c2ccc(Cl)cc2)c1C1CCNCC1	7	-1	-29	7
Cc1ccccc1CNC(=O)CCn1cnc2c(-c3ccccc3)noc2c1=O	6	20	-9	43*
COc1ccc(-c2nonc2NC(=O)C(c2ccccc2)c2ccccc2)cc1OC	12	2	0	51*
O=C(NCc1ccc(-c2nc3ncccc3o2)cc1)c1ccccc1	17	9	14	25
COc1ccc(CCNC(=O)CCCn2c(SCC(=O)NCc3ccco3)nc3ccccc3c2=O)cc1OC	0	37*	33*	41*
CC(C)NC(=O)c1ccc(-c2ccc(NCc3ccccc3)nn2)cc1	-2	-5	5	-26
Cc1noc(NS(=O)(=O)c2ccc(NC(=O)CSc3ccc4ccccc4c3)cc2)c1C	36*	15	52*	11
Cc1ccc(NC(=O)Nc2cccc(-c3ccc(N4CCOCC4)nn3)c2)cc1	18	17	18	15
COc1ccc(NC(=O)CCCCn2c(=O)c3ccccc3n(Cc3cccc([N+](=O)[O-])c3)c2=O)cc1	17	20	33*	10
CC(C)CC(=O)Nc1cc(F)c2nc(N3CCOCC3)ccc2c1	-11	-7	75*	-53
N#Cc1c(-c2ccco2)ccn2nc(-c3ccc(Cl)cc3Cl)nc12	-11	2	46*	-46
CCc1cc(C2CCCN2C(=O)Nc2ccc(F)c(Cl)c2)on1 (centres undefined)	0	-5	-2	-2
Cc1nc(Sc2ccc3ccccc3c2)c2oc3ccccc3c2n1	18	12	42*	40*
COc1ccc(C)cc1NC(=O)c1cc2cccnc2n(C)c1=O	nt	1	37*	nt
CN1C(=O)CO[C@H](c2ccc(NC(=O)c3cccc(C#N)c3)cc2)[C@H]1CO	-6	-1	19	10
CC(C)n1nnc2cc(S(=O)(=O)N3CCCC(C(=O)NCCc4ccco4)C3)ccc21 (centres undefined)	7	4	42*	-30
Cc1ccc(C)c(NC(=O)CSc2nnc(-c3ccccn3)n2Cc2ccco2)c1	6	18	39*	62*
O=C(NCc1ccc2c(c1)OCO2)c1ccccc1OCc1ccc(F)cc1	17	20	33*	31*
Cc1ccc(S(=O)(=O)NCc2ccc(C(=O)NCCc3ccc(S(N)(=O)=O)cc3)cc2)cc1	69*	77*	88*	88*
CCCCOc1ccc(C(=O)Nc2c3c(nn2-c2ccccc2C)CSC3)cc1	19	19	46*	25
O=C(CN1CCC2(CC1)Nc1ccccc1C1=NCCN12)N1CCOCC1	2	2	-3	-8
SMILES	USP28 block	OTUD3 inh	USP17 inh	USP30 inh
Cc1nc(NCCc2ccc(S(N)(=O)=O)cc2)c2oc3ccccc3c2n1	20	2	30	36*
O=C1C(NS(=O)(=O)Cc2cccc(F)c2)CCN1c1ccccc1 (centres undefined)	19	9	44*	34*
CCOc1ccc(NS(=O)(=O)c2c[nH]c3ccc([N+](=O)[O-])cc23)cc1	15	9	53*	63*
CCc1ccc(NC(=O)Cc2nnc3cc(-c4nc(C)no4)ccn23)cc1	30*	15	55*	22
CCc1ccc(NC(=O)CCc2nc3cccnc3n2Cc2ccccc2)cc1	57*	46*	71*	79*
COc1ccc2cc(C(C)C(=O)NCc3cccc(NS(N)(=O)=O)c3)ccc2c1 (centres undefined)	20	9	6	42*
COc1ccc(CNC(=O)Nc2cccc3ccccc23)cc1	24	16	92*	38*
Cc1ccc(S(=O)(=O)CCC(=O)OCC(=O)c2cc(C)n(-c3ccc4c(c3)OCO4)c2C)cc1	18	0	41*	3
CCN(c1ccccc1)S(=O)(=O)c1cc(C(=O)Nc2nc3ccc(OC)cc3s2)c(Cl)cc1Cl	4	3	16	-35
c1ccc(C2(c3nnc(CC4CCCCC4)o3)CCOCC2)cc1	-16	0	1	0
COc1ccc(/C=C/C(=O)Nc2ccccc2C#N)cc1	nt	0	68*	nt
COc1ccc(S(=O)(=O)NC2CC(=O)N(c3ccc(Cl)cc3)C2)cc1 (centres undefined)	5	0	-12	6
COc1ccccc1CNC(=O)CCc1cn(Cc2ccc(Cl)cc2)c2ccccc12	9	12	32*	0
CC1=NS(=O)(=O)N(Cc2ccccc2)C=C1C(=O)Nc1ccccc1C	-117	-87	-101	-319
COc1ccc(-c2ocnc2C(=O)NCc2ccc(F)cc2)cc1OC	14	1	3	-10
Cc1ccc(C(C)C)c(OCc2nc3ccccc3n2CC(C)C)c1	11	17	20	25
O=C(NCc1ccncc1)c1nc(-c2ccc3[nH]ccc3c2)no1	5	1	2	1
COC(=O)N1CCn2c(c(C(=O)Nc3cccc(F)c3)c3cccnc32)C1	-16	-19	-23	-50
Cc1ccc(Cn2cc(S(=O)(=O)N3CCCCC3)ccc2=O)cc1	4	15	5	22
Cc1ccc2c(=O)c3c([nH]c2c1C)CCN(CC(=O)NCc1ccccc1)C3	18	1	72*	40*
CNc1cncc(C2CCN(C(=O)c3ccn(C)n3)CC2)n1	1	16	4	2
Cn1c(=O)c2c(ncn2CC(=O)NC2CCCc3ccccc32)n(C)c1=O (centres undefined)	82*	7	13	17
Cc1ccc(Cn2nnc3c(=O)[nH]c(C4CCN(S(=O)(=O)c5ccc(S(=O)(=O)NC6CCCC6)cc5)CC4)nc32)cc1	2	10	-20	20
O=C(NCCN1CCCC1)C1CCN(c2cnc(N3CCCCC3)nc2)CC1	78*	-18	-25	-44
O=C(NCCc1ccccn1)c1cc(-c2ccc(Br)cc2)n[nH]1	12	-11	80*	34*
Cc1ccc(C(=O)c2cn(CC(=O)Nc3ccccc3)c3ccc(C)cc3c2=O)cc1	1	8	53*	14
O=C1[C@H]2Cc3c([nH]c4ccccc34)C(c3ccccc3)N2C(=O)CN1Cc1ccc2c(c1)OCO2 (some centres undefined)	-1	-4	17	-73
CCc1cc(=O)n(CC(=O)NCc2ccc(C)cc2)c(N2CCOCC2)n1	1	9	9	9
COc1cccc(-c2cc(C(=O)N3CCC(Cc4ccccc4)CC3)c3ccccc3n2)c1	-16	-4	-8	-20
COc1ccc(CNC(=O)NC2CCN(c3ccc(F)cc3)C2=O)cc1 (centres undefined)	0	-1	6	4
